Measured values from PubChem BioAssay AID1345085 (National Center for Advancing Translational Sciences (NCATS), 2018).
Results filed as inconclusive are left out. Calls of active or inactive are those of the source. The call rests on the fitted dose curve; in most records, active means well fitted cell-killing curve with a large enough effect; inconclusive means small, poorly fitted or top-dose-only effect, or effect the other way; inactive means no such curve, though single readings can be large or run the other way.
Further: nearly all actives have a fitted effect of over 55% in size.
On the % scale 0 is the no-effect control and ±100 the full control effect; potency means the concentration at half of the fitted maximal effect.

These molecules were tested on CAOV3 (assay: Confirmatory qHTS for gynecologic anti-cancer compounds from libraries of approved drugs and bioactive compounds). Details: gynecologic cancer cell panel viability, ATPlite luminescence, 48 h; series mostly up to 57.6 µM; activity change, negative = viability loss: at the top concentration.
Procedure, shortened: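 Cells (1,000/well) plated 16 h, then exposed 48 h at 37 °C to 11 concentrations (1:3) from 57.5 uM to 0.977 nM. Viability by ATPlite luminescence after 15 min; IC50 derived, with HEK 293T used for selectivity index.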
`C=CC(=O)Nc1cc2c(Nc3ccc(F)c(Cl)c3)ncnc2cc1OCCCN1CCOCC1` was tested, and the Potency was 27.3 µM (active). For `CCN1C[C@H](C)n2c(c(O)c3c(=O)n(Cc4ccc(F)c(Cl)c4)nc(C(=O)NC)c32)C1=O`, the “activity change, negative = viability loss” value was 18.8% (inactive). For `Nc1ncn([C@@H]2O[C@H](CO)[C@@H](O)[C@H]2O)c(=O)n1`, the “activity change, negative = viability loss” value was 1.76% (inactive). With `CCC1=CC2CN(C1)Cc1c([nH]c3ccccc13)[C@@](C(=O)OC)(c1cc3c(cc1OC)N(C)[C@H]1[C@@](O)(C(=O)OC)[C@H](OC(C)=O)[C@]4(CC)C=CCN5CC[C@]31[C@@H]54)C2` (stereo partly specified) the “activity change, negative = viability loss” value was 1.08% [at 19.5 µM] (inactive). For `CCCC(Nc1nc(-c2ccc(NC(=O)NCC)c(OC)c2)ncc1C)c1cccnc1` (stereo unspecified), the “activity change, negative = viability loss” value was -17.6% (inactive). With `Cc1cc(Nc2nc(N[C@@H](C)c3ncc(F)cn3)ncc2Cl)n[nH]1` the Potency was 7.69 µM (active). In the case of `Nc1ccc(-c2ccc3ncc4ccc(=O)n(-c5cccc(C(F)(F)F)c5)c4c3c2)cn1`, the Potency is reported as 3.43 µM (active). With `c1nc2nc(Nc3ccc(N4CCOCC4)cc3)nc(NC3CCCCC3)c2[nH]1` the Potency was 4.73 µM (active). `COc1cc(Nc2ncc(F)c(Nc3ccc4c(n3)N(COP(=O)(O)O)C(=O)C(C)(C)O4)n2)cc(OC)c1OC` was tested, and the Potency was 3.43 µM (active). With `Cc1ccc(C(=O)Nc2ccc(CN3CCN(C)CC3)c(C(F)(F)F)c2)cc1C#Cc1cnc2cccnn12` the Potency was 19.3 µM (active). With `COc1cc2c(c(OC)c1OC)-c1ccc(OC)c(=O)cc1[C@@H](NC(C)=O)CC2` the “activity change, negative = viability loss” value was 0.285% [at 486 µM] (inactive). `CC(C)Oc1ccc(C(=O)NC(CNC(=O)CN(C)C)Cc2ccc(-c3cn4cccc(C(C)O)c4n3)cc2)cc1Cl` (stereo unspecified) was tested, and the “activity change, negative = viability loss” value was -17.3% (inactive). `O=c1cc(CN2CCOCC2)occ1OCCCCCSc1ccnc2cc(C(F)(F)F)ccc12` was tested, and the “activity change, negative = viability loss” value was -24.7% (inactive). In the case of `CC(C)C[C@H](NC(=O)[C@H](Cc1ccccc1)NC(=O)c1cnccn1)B(O)O`, the Potency is reported as 0.0769 µM (active). For `CN[C@@H](C)C(=O)N[C@H]1CN(C(=O)CC(C)C)CC[C@H]2CC[C@@H](C(=O)NC(c3ccccc3)c3ccccc3)N2C1=O`, the “activity change, negative = viability loss” value was -7.72% (inactive). For `S=c1nc[nH]c2nc[nH]c12`, the Potency was 0.769 µM (active). In the case of `Cc1cc(CN2CCN(c3c(Br)cnc4nc(-c5ccc(N6CCN(C)CC6)cc5)[nH]c34)CC2)no1`, the Potency is reported as 13.7 µM (active). In the case of `CNC1CCC(N(Cc2cccc(-c3ccncc3)c2)C(=O)c2sc3ccccc3c2Cl)CC1` (stereo unspecified), the Potency is reported as 27.3 µM (active). `Nc1nc(Cl)nc2c1ncn2C1OC(CO)C(O)C1F` (stereo unspecified) was tested, and the Potency was 0.544 µM (active). For `CN(C)CC/C=C1\c2ccccc2COc2ccccc21`, the “activity change, negative = viability loss” value was -7.48% (inactive). With `OCCNC1CCCc2c1[nH]c1ccc(-c3ccccc3)cc21` (stereo unspecified) the Potency was 24.3 µM (active).
